Source: the supplement of paper PMC10849652
About 8,800 targets were measured; listed, in parts, are those with a hit and a random draw of the rest. About 0.5% of all pairs of compound and target were hits.

Columns and labels:
Test in all cases: log2 fold change, soluble protein after heating vs DMSO (PISA); higher = thermal stabilisation; K562 lysate, 10 uM; active = over 0.2 and 3.5 SD of the protein, either way, in both replicates (recomputed)
[1] = compound: NCC(=O)Nc1ccc(-n2nc(C(F)(F)F)cc2-c2ccc3c(ccc4ccccc43)c2)cc1
Procedure, shortened: (§1)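 Soluble protein was defined as the supernatant remaining after 21,000xg for 90 min, following pooling of heated aliquots and adjustment to 0.5% NP-40 at 4°C. Before that, crude K562 extract at 1 mg/mL protein in PBS pH 7.4 with 1 mM MgCl2 was treated with 10 μM compound for 30 min and heated for 3 min across 48°C-58°C. Quantification used TMTpro 16plex LC-MS/MS with channel sums equalised, and values are log-two fold changes in thermal stability relative to solvent controls from duplicates.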

vorinostat = compound: O=C(CCCCCCC(=O)Nc1ccccc1)NO [vorinostat]
Procedure, shortened: as §1

silmitasertib = compound: O=C(O)c1ccc2c(c1)nc(Nc1cccc(Cl)c1)c1ccncc12 [silmitasertib]
Procedure, shortened: as §1

[2] = compound: O=C1NC(=O)C(c2cnc3ccccn23)=C1c1cn2c3c(cc(F)cc13)CN(C(=O)N1CCCCC1)CC2
Procedure, shortened: as §1

entospletinib = compound: c1cn2cc(-c3ccc4cn[nH]c4c3)nc(Nc3ccc(N4CCOCC4)cc3)c2n1 [entospletinib]
Procedure, shortened: as §1

Measured: log2 fold change

MORC3 (UniProt Q14149)
active: vorinostat -0.303
inactive: [1] 0.008 | silmitasertib -0.01 | [2] 0.005 | entospletinib 0.009

LRPPRC (UniProt H7C3W8)
inactive: [1] 0.792

LPCAT1 (UniProt Q8NF37)
inactive: [1] -0.011 | vorinostat 0.027 | silmitasertib -0.076 | [2] -0.026 | entospletinib -0.057

KPNA4 (UniProt O00629)
UniProt O00629, sequence (O00629 whole entry, looked up): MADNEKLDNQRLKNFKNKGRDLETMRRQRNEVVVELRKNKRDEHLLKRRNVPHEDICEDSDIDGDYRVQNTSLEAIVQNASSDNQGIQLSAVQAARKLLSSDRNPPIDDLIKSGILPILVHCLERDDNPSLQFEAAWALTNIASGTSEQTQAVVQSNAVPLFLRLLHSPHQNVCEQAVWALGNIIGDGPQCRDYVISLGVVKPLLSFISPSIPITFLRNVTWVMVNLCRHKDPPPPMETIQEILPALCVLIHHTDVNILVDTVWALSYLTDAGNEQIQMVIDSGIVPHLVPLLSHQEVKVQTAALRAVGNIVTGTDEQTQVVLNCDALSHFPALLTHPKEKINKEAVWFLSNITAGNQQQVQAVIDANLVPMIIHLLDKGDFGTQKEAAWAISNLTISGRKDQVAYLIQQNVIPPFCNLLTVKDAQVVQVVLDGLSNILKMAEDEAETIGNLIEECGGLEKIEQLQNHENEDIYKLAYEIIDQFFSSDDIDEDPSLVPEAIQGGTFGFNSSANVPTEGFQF
inactive: [1] 0.006 | vorinostat 0.047 | silmitasertib 0.024 | [2] 0.02 | entospletinib 0.021

KNL1 (UniProt Q8NG31)
inactive: [1] 0.022 | silmitasertib -0.003 | [2] -0.009 | entospletinib -0.011
active: vorinostat -0.254

MICU2 (UniProt Q8IYU8)
UniProt Q8IYU8, sequence (Q8IYU8 whole entry, looked up): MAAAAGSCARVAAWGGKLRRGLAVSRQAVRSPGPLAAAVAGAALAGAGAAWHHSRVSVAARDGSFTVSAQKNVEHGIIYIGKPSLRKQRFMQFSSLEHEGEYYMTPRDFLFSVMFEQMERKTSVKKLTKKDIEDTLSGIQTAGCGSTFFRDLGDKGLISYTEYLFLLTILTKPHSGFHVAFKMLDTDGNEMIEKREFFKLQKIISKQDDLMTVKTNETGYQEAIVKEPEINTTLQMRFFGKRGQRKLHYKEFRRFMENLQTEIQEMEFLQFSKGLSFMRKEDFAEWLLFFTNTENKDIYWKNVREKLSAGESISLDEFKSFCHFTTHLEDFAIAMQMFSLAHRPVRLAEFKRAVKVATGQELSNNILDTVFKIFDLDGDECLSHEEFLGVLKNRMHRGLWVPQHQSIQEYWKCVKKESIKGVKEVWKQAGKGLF
inactive: [1] 0.012 | vorinostat -0.179 | silmitasertib 0.031 | [2] -0.009 | entospletinib -0.089

MRPL35 (UniProt Q9NZE8)
inactive: [1] -0.229 | vorinostat -0.159 | silmitasertib 0.04 | [2] 0.013

LARS2 (UniProt Q15031)
inactive: [1] -0.062 | vorinostat -0.229 | silmitasertib 0.054 | [2] -0.083 | entospletinib 0.036

KNOP1 (UniProt Q1ED39)
inactive: [1] 0.019 | vorinostat 0.063 | silmitasertib 0.005 | [2] 0.03 | entospletinib -0.035

LUC7L (UniProt Q9NQ29)
UniProt Q9NQ29, sequence (Q9NQ29 whole entry, looked up): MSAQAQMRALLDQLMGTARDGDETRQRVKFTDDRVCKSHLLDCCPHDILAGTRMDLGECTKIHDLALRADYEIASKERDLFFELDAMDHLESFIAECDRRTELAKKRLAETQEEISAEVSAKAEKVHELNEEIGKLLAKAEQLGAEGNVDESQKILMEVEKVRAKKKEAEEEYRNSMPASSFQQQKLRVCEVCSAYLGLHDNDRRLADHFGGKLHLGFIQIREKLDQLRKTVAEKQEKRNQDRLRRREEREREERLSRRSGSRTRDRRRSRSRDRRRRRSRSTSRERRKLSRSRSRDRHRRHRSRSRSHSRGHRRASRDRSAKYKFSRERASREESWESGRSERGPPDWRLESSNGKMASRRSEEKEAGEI
inactive: [1] 0.003 | vorinostat 0.136 | silmitasertib -0.126 | [2] -0.016 | entospletinib -0.019

MPP5 (UniProt Q8N3R9)
inactive: [1] 0.015 | vorinostat 0.016 | silmitasertib -0.1 | [2] 0 | entospletinib 0.013

MAST4 (UniProt O15021)
inactive: [1] -0.073 | vorinostat -0.381 | silmitasertib 0.281 | [2] -0.025 | entospletinib 0.018

LARP4B (UniProt Q92615)
UniProt Q92615, sequence (Q92615 whole entry, looked up): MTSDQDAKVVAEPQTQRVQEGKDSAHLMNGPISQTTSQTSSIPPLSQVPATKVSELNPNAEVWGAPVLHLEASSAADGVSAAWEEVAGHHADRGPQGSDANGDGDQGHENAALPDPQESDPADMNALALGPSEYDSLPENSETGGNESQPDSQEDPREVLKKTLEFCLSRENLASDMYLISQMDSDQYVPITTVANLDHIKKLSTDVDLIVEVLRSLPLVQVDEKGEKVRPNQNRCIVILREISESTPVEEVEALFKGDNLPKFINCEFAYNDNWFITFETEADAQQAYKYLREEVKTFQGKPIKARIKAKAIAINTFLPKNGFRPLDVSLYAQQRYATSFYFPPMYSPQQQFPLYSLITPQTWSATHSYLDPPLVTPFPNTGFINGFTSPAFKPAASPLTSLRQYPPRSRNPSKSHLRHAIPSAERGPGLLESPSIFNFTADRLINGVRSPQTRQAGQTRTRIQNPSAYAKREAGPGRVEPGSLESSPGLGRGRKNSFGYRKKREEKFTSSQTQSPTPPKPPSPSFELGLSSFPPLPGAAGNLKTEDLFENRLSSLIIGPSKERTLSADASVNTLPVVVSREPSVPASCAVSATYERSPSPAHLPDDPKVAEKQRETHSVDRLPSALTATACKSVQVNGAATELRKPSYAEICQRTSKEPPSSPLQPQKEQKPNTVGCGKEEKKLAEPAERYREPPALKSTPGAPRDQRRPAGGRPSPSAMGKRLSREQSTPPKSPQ
inactive: [1] 0.019 | silmitasertib 0.032 | [2] -0.028 | entospletinib -0.011
active: vorinostat -0.306

LTN1 isoform 3 (UniProt O94822)
UniProt O94822, sequence (O94822 whole entry, looked up): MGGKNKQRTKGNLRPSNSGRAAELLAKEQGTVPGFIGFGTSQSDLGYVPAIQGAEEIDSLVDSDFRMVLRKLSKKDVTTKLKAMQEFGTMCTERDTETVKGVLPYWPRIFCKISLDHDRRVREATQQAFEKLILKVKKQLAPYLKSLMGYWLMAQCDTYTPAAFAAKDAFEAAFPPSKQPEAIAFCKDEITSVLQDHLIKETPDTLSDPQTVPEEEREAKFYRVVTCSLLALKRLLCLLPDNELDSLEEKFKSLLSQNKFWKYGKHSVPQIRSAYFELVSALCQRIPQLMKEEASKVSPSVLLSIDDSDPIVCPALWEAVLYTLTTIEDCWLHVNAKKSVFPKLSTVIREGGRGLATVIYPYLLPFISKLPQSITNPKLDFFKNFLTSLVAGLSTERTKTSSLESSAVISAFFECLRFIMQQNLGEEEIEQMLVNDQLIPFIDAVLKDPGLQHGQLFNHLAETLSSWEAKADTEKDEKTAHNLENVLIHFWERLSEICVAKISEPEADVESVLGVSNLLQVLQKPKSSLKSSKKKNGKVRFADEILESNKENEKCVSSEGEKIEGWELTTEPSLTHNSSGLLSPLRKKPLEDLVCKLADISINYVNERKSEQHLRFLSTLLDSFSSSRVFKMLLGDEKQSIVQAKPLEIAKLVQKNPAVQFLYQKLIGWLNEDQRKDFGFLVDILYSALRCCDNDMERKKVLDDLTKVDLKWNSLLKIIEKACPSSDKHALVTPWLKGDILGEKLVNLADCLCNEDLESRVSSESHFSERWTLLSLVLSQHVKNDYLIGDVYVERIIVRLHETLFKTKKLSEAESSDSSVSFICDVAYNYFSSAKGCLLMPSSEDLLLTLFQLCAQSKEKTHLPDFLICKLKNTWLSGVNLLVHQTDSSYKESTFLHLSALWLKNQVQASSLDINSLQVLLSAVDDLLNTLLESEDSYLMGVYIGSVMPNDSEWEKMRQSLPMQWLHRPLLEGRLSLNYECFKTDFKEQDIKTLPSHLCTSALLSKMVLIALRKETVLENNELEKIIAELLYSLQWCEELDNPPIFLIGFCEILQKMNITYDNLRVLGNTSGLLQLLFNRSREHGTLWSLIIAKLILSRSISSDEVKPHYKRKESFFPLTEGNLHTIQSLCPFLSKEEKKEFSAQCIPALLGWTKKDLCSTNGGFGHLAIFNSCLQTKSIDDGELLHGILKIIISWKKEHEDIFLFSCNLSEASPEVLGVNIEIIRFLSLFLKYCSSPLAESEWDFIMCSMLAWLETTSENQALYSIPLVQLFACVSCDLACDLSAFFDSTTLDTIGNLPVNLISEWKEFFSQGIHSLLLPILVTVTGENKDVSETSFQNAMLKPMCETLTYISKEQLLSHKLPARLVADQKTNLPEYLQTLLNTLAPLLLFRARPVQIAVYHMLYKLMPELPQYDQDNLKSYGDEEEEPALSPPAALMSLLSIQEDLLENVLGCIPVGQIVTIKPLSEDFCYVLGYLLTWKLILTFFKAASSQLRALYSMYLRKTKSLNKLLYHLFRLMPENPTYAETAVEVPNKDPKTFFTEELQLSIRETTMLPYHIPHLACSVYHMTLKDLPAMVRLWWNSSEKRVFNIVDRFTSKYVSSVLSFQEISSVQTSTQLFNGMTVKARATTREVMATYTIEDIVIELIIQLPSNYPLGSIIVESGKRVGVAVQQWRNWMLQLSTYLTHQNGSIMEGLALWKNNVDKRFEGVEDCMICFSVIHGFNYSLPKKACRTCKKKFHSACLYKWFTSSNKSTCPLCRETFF
active: vorinostat -0.58
inactive: [1] 0.057 | silmitasertib 0.04 | [2] 0.028 | entospletinib 0.034

MORC2 (UniProt Q9Y6X9)
active: vorinostat -0.328
inactive: [1] 0.014 | silmitasertib 0.103 | [2] -0.015 | entospletinib 0.013

KLC1 isoform 6 (UniProt Q07866)
UniProt Q07866, sequence (Q07866 whole entry, looked up): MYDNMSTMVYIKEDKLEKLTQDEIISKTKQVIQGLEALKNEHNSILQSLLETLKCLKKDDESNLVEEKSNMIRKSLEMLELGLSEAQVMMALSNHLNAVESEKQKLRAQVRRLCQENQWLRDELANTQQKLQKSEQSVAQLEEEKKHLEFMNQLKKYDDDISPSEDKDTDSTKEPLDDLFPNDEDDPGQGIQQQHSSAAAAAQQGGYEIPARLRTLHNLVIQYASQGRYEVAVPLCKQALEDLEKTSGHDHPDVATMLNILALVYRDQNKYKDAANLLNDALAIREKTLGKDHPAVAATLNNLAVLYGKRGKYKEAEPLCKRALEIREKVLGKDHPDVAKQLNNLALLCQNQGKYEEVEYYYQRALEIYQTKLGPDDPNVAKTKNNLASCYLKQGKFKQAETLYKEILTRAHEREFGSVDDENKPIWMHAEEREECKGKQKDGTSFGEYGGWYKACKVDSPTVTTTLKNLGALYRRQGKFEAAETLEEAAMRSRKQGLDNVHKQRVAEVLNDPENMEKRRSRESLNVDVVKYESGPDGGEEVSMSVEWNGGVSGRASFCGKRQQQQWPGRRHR
active: vorinostat -0.231
inactive: [1] 0.024 | silmitasertib -0.004 | [2] -0.034 | entospletinib 0.013

MDM2 isoform 11 (UniProt Q00987)
inactive: [1] -0.137 | vorinostat -0.062 | silmitasertib 0 | [2] -0.039

KLHL12 isoform 2 (UniProt Q53G59)
UniProt Q53G59, sequence (Q53G59 whole entry, looked up): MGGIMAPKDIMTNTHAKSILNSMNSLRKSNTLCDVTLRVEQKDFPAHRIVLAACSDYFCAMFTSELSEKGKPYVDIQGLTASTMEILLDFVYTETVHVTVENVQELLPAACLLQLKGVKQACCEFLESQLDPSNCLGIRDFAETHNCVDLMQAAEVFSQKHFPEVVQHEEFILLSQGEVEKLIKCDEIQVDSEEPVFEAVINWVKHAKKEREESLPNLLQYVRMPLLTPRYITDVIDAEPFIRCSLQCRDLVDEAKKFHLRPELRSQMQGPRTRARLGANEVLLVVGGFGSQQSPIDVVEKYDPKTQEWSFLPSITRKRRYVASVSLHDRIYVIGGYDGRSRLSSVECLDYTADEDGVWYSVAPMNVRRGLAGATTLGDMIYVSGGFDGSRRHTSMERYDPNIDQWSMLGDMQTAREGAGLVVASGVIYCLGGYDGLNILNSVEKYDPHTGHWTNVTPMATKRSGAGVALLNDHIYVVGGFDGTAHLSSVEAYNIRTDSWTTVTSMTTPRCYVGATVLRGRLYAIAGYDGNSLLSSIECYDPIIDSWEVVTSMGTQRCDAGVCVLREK
inactive: [1] 0.135 | vorinostat -0.108 | silmitasertib 0.024 | [2] 0.003

MED12 isoform 2 (UniProt Q93074)
active: vorinostat -0.466
inactive: [1] 0.003 | silmitasertib -0.044 | [2] -0.008 | entospletinib -0.012

LRPPRC (UniProt P42704)
inactive: [1] -0.004 | silmitasertib 0.072 | [2] 0.023 | entospletinib 0.035
active: vorinostat -0.259

KIF2A isoform 4 (UniProt O00139)
active: vorinostat -0.518
inactive: [1] -0.018 | silmitasertib 0.044 | [2] -0.015 | entospletinib -0.006

MED10 (UniProt Q9BTT4)
active: entospletinib -0.349
inactive: [1] -0.001 | vorinostat -0.04 | silmitasertib -0.085 | [2] 0.021

MAPKAPK2 (UniProt P49137)
inactive: [1] -0.019 | silmitasertib 0.072 | [2] -0.014 | entospletinib 0.04
active: vorinostat -0.36

MRPL15 (UniProt Q9P015)
inactive: [1] 0.068 | vorinostat 0.137 | silmitasertib -0.071 | [2] -0.02 | entospletinib -0.061

KIF3C (UniProt O14782)
active: [1] 1.17
inactive: vorinostat -0.352 | silmitasertib 0.249 | [2] 0.074 | entospletinib 0.032
